The entries come from a sample that favours hits as a whole.
Cruzain inh noDet: qHTS Assay for Promiscuous and Specific Inhibitors of Cruzain (without detergent); Cruzipain (Trypanosoma cruzi), P25779; 200,000 tested, 2.3% active; purified cruzain, Z-FR-AMC fluorescence, no detergent; AID 1476, 2009; Potency, µM, for the others: max response, negative = inhibition, actives largely listed as inhibitors; active means well fitted curve in the direction sought with a large enough effect; inconclusive means small, poorly fitted or top-dose-only effect, or another doubt; inactive means no such curve, though single readings can be large; an effect the other way counts as inactive or inconclusive;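 further: potency means the concentration at half of the fitted maximal effect; plate controls were enzyme without inhibitor for no effect and buffer without enzyme for full effect; nearly all actives have a fitted effect of over 40% in size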
Target sequence (P25779 123-467 limits assumed): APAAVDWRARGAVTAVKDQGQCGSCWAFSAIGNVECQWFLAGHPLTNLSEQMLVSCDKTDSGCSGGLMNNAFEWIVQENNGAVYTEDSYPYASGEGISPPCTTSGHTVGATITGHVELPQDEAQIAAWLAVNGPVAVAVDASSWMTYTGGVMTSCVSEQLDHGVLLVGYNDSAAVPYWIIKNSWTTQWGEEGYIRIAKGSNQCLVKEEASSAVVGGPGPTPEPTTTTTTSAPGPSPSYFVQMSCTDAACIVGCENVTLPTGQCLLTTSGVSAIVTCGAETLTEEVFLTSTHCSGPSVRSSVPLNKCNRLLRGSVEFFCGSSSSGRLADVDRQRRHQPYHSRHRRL
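Purified cruzain at 1.5 nM, pre-incubated 15 min with compound at room temperature in 100 mM sodium acetate pH 5.5, 5 mM DTT, 0.00005% Triton X-100. Reaction started with 2 uM Z-FR-AMC; AMC fluorescence increase over 60 s gives rate.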
Cruzain Triton: qHTS Assay for Promiscuous and Specific Inhibitors of Cruzain (with detergent). purified cruzain, Z-FR-AMC fluorescence, 0.01% Triton. Potency, µM, without a hit: max response, negative = inhibition, actives largely listed as inhibitors. 200,000 tested, 0.43% active; active means well fitted curve in the direction sought with a large enough effect; inconclusive means small, poorly fitted or top-dose-only effect, or another doubt; inactive means no such curve, though single readings can be large; an effect the other way counts as inactive or inconclusive;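 further: potency means the concentration at half of the fitted maximal effect; plate controls were neutral wells for no effect and buffer without enzyme for full effect; nearly all actives have a fitted effect of over 40% in size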
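Z-FR-AMC hydrolysis (2 uM substrate) by cruzain (1.5 nM) monitored kinetically at ex 360/em 450 nm after 15 min room-temperature compound exposure; 0.01% Triton X-100, pH 5.5, 5 mM DTT.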
NS1 inh: qHTS Assay for Inhibitors of Influenza NS1 Protein Function. Potency, µM (top dose mostly 46.1 µM), without a hit: at the highest dose activity, positive = more growth. 270,000 tested, 0.4% active; further: potency means the concentration at half of the fitted maximal effect; actives are rising curves; nearly all actives have a fitted effect of over 50% in size
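Compounds were scored for reversing the slow growth caused by influenza A NS1 in S. cerevisiae, measured by optical density at 600 nm. Assay medium contained 2% galactose at pH 6.0; NS1-free yeast of the same strain were the positive control.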
Flu NS1 inh: Assay for Inhibitors of Influenza NS1 Protein Function: Hit Validation | shares compounds with NS1 inh | influenza NS1 function cell assay, 15-point titration | activity change, negative = inhibition, % at 32.9 µM | 1,400 tested, under 10 active | AID 492980, 2010; further: 0% is about no effect
PR8 titer: Assay for Inhibitors of Influenza NS1 Protein Function: Influenza virus replication assay in MDCK cells infected with virus A/PR/8/34 | AID 504647, 2011 | virus titer (log TCID50), log10 TCID50 at 5 µM | MDCK infected influenza A/PR/8/34, virus titer TCID50; active compounds read low | shares compounds with NS1 inh | 95 tested, 30% active; call rule not given here
* marks the source's active call; other numbers are inactive results; ? = inconclusive; . = no result given. Unless noted, the call rests on the fitted dose curve.

SMILES	Cruzain inh noDet	Cruzain Triton	NS1 inh	Flu NS1 inh	others
CC(=O)c1ccc(N2C(=O)N(CC(=O)c3ccc(C)cc3)c3ccccc3S2(=O)=O)cc1	?	0%	.	.
Cc1cn(C2OC(COC(=O)c3ccccc3)C(OC(=O)c3ccccc3)C2OC(=O)c2ccccc2)c(=O)[nH]c1=O (stereo unspecified)	?	-1%	?	.
O=[N+]([O-])c1ccc(N/N=C/c2c[nH]c3ccccc23)c(S(=O)(=O)Nc2ccc(Cl)cc2)c1	?	0%	7%	.
O=C(Cc1cccc2ccccc12)N/N=C/c1ccc(Sc2nc3ccccc3s2)o1	-1%	6%	10µM*	11
CCC(C)NS(=O)(=O)c1ccc(OCC(=O)NCc2ccc(OC)cc2)cc1 (stereo unspecified)	.	.	3%	.
O=C(O)CC/C(=C\c1cc([N+](=O)[O-])ccc1Cl)c1nc2ccccc2s1	28%	-18%	6%	.
OCCNc1nc(-c2ccccc2)c2cc(Br)ccc2n1	.	.	0%	.
COCCNC(=O)CSc1nc2ccccc2nc1Cc1ccc(C)cc1	?	0%	.	.
CCOC(=O)c1ccc(-n2c(O)c(/C=N/NC(=O)C3COc4ccccc4O3)c3ccccc3c2=O)cc1 (stereo unspecified)	9%	-9%	8.9µM*	-3
Cn1c(=O)n(C)c2cc(N3CCOCC3)c(NC(=O)c3ccc(Cl)cc3)cc21	-1%	0%	.	.
CCCNC(=O)C1CCN(C(=O)N2CC(C)Oc3ccccc32)CC1 (stereo unspecified)	4%	-1%	.	.
COc1ccc(/C=N/n2cncn2)cc1Cn1cc([N+](=O)[O-])cn1	.	.	4%	.
O=C(CSc1nncs1)Nc1ccc2c(c1)OCCO2	-9%	3%	-1%	.
NC(=S)N/N=C1\CC(c2ccc3c(c2)OCCO3)Oc2ccc(F)cc21 (stereo unspecified)	.	.	1%	.
CCOC(=O)c1ccc2c(c1)N(Cc1ccccc1)C(=O)c1ccccc1S2	-18%	0%	.	.
COc1ccc(C(=O)N/C(=C/c2cccc3ccccc23)C(=O)NCCc2c[nH]c3ccccc23)cc1OC	?	-6%	11µM*	?
O=C(NC(=S)N1CCCCC1)C12CC3CC(CC(C3)C1)C2	8%	8%	5%	.
Cc1cccc(CC(=O)Nc2cc(=O)n(C)c(=O)n2C)c1	5%	-5%	?	-7
CSc1nsc(/C=C/Nc2ccc(Cl)cc2)c1C#N	?	-21%	13%	.
CC1(C)Cc2c(cnn2-c2cccc(F)c2)C(NC(=O)CCN2CCCC2=O)C1 (stereo unspecified)	.	.	-7%	.
O=C1CC(c2ccc(Br)cc2)NC(c2ccc(Br)cc2)C1c1ccccc1 (stereo unspecified)	?	2%	-28%	.
CC(=O)Nc1ccc(NC(=O)C(C)OC(=O)/C=C/c2cn(-c3ccccc3)nc2-c2cccnc2)cc1 (stereo unspecified)	?	-9%	10%	.
COc1ccccc1NC(=O)C/C(N)=N/O	-1%	4%	13µM*	17
CSCc1ccc(C(=O)NCCSc2ccc(Br)cc2)cc1	.	.	10%	.
O=C(CSCC(=O)N1CCCc2ccccc21)Nc1nc(-c2ccccc2)cs1	?	3%	20µM*	-25
SMILES	Cruzain inh noDet	Cruzain Triton	NS1 inh	Flu NS1 inh	others
Cc1ccc(-n2nc3c(c2NC(=O)/C=C\c2ccc4c(c2)OCO4)CSC3)cc1	32µM*	-4%	16µM*	-16
O=C(Cn1c(=O)n(CCCS(=O)(=O)C2CCCCC2)c(=O)c2ccccc21)Nc1ccccc1F	-5%	-1%	.	.
Cc1[nH]n(C(N)=S)c(=O)c1C(c1ccccc1)C(C#N)C#N (stereo unspecified)	20%	1%	-41%	.
COc1ccc(NC(=O)CCNC(=O)c2ccccc2)cc1S(N)(=O)=O	.	.	3%	.
Cc1onc(-c2ccccc2Cl)c1C(=O)N(Cc1nc(-c2ccccc2)no1)C1CCCCC1	7%	4%	10µM*	-23
COc1ccc(OC)c(NC(=O)COc2ccc(S(=O)(=O)N3CCCC3)cc2)c1	.	.	?	-8
CN1CC[C@]2(C)c3cc(O)ccc3N(C)[C@@H]12	-8%	0%	.	.
O=C(NCc1ccccc1)c1cccc(OCC(=O)N2CCN(C(=O)c3ccco3)CC2)c1	2%	1%	?	11
NNC(=O)c1csc(Cc2c(Cl)sc3ccc(Cl)cc23)n1	.	.	?	-30
C(=N\n1cnnc1SCc1ccccc1)/c1ccco1	-3%	-1%	1.1µM*	-16
Cc1cccc(C)c1NC(=O)CCS(=O)(=O)c1cccc2nonc12	2%	-2%	?	5
CC1(C)CC(=O)c2c(oc3cc(O)c(O)cc23)C1	-27%	?	-8%	.
O=C(Oc1ccc2ccccc2c1)c1cncc(Br)c1	?	3%	10%	.
COc1cccc(NC(=O)CC2S/C(=N\S(=O)(=O)c3ccccc3)N(c3ccccc3)C2=O)c1 (stereo unspecified)	?	-2%	10µM*	20
CCOC(=O)COc1c(OC)cc(Cl)cc1C1Nc2ccccc2C(=O)N1c1ccccc1 (stereo unspecified)	-20%	-3%	12%	.
CCSc1oc(-c2ccc(F)cc2)nc1S(=O)(=O)c1ccc(C)cc1	10%	-7%	.	.
COC(=O)c1c(NC(=S)Nc2cc(OC)c(Cl)cc2OC)sc2c1CCCCC2	16µM*	-2%	11µM*	5	PR8 titer=8.5
COc1ccc(S(=O)(=O)N2CCOCC2)cc1C(=O)N1CCCCCC1	.	.	-2%	.
COc1cccc(-c2cc(=O)c3cc(NC(=O)c4ccc(N(C)C)cc4)ccc3[nH]2)c1	-20%	2%	13µM*	2
CCOc1cccc(CC(=O)Nc2ccc3nc(N4CCCCC4)cc(C)c3c2)c1OCC	-4%	2%	.	.
Cc1ccc(-n2nc3c(c2NC(=O)/C=C\c2ccc4c(c2)OCO4)CSC3)c(C)c1	25µM*	-6%	8.9µM*	3
COc1cccc(NC(=O)c2oc3ccc(S(=O)(=O)N4CCC5(CC4)OCCO5)cc3c2C)c1	?	-2%	.	.
CN1CCN(c2oc(/C=C/c3ccccc3)nc2C#N)CC1	.	.	1%	.
CC(C(=O)c1c[nH]c2ccccc12)N1CCc2ccccc2C1 (stereo unspecified)	3%	-8%	-9%	.
C=CCOc1ccc(CNc2nccs2)cc1OC	24%	1%	5%	.
